# PubChem BioAssay (NCI)
# About 83,000 compounds went through this panel and 20% of them were active in at least one assay; those are over-represented in the sample as a whole.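 Step 1: grow cells in 96-well plates. Step 2: add test compound at a single concentration. Step 3: incubate 48 h. Step 4: record percent growth.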 A number with no mark means an inactive call. Activity calls are given as the source filed them. How the source made its calls: active means growth percent below 10; inactive means the rest.
# Test system: K-562 leukemia
# Assay: NCI-60 one-dose screen, 48 h (100 = growth as untreated, 0 = no growth, -100 = all killed)
# Details: 10 µM unless noted
row,SMILES,growth
1,COC(=O)[C@@H](Cc1c[nH]c2ccccc12)NC(=O)/C=C/c1ccccc1,15.9%
2,NNc1ccc(S(N)(=O)=O)cc1,109%
3,COc1ccc(-c2ccc(-c3ccc(C(=N)N)s3)s2)cc1,-21.5% (active)
4,O=C1OC(/C=C/c2ccccc2)=NC/1=C/c1ccccc1[N+](=O)[O-],106%
5,N/C(=N\O)c1ncc(-c2ccc(C(F)(F)F)cc2)c(NC2CCCCCC2)n1,-60.4% [100 µM] (active)
6,Cc1cc(Nc2c3ccccc3nc3ccccc23)ccc1NS(C)(=O)=O,17.7%
7,COC(=O)[C@H](Cc1cn(C)cn1)NC(=O)[C@H](CC(C)C)NC(=O)Nc1cc(C(F)(F)F)cc(C(F)(F)F)c1,-65.4% [100 µM] (active)
8,N=C(N)c1ccc(-c2ccc(-c3cccs3)s2)cc1F,-6.25% (active)
9,O=C(Nc1cccc(Cl)c1)Nc1ccccc1Cl,61.3%
10,CCCCCCCCCCCCCC,113%
11,Cc1nn(-c2ccccc2)c2nc3c(nc12)C1=NCCN1C(c1ccc(Cl)cc1)N3 (centres undefined),5.26% (active)
12,COc1cc(OC)c(C(=O)/C=C/c2cccc(OC(C)=O)c2)cc1CC=C(C)C,16.5%
13,Cc1cc2nc(CN)[nH]c2cc1C,102%
14,CC(=O)C1CCC2C3CC(C)=C4CC(O)CCC4(C)C3CCC12C (centres undefined),86.1%
15,N=C(N)c1ccc(-c2ccc(-c3ccco3)o2)cc1F,1.49% (active)
16,N#Cc1ccc(-c2ccc(-c3cccs3)o2)cc1F,83.7%

row,SMILES,growth
1,COc1ccc2nc3ccccc3c(NCc3ccc(C)cc3)c2c1,2.71% (active)
2,COc1cc(OC)cc(-c2ccc(-c3ccc(C(=N)N)s3)s2)c1,-35.7% (active)
3,COc1ccc(-c2cc(-c3cc4ccccc4oc3=O)n(-c3ccccc3)n2)cc1,81.8%
4,O=C1c2cccc3cccc(c23)C(=O)N1CCCCCCCCCCN1C(=O)c2cccc3cccc(c23)C1=O,103%
5,CCCCCc1c(C)[nH]c(/C=C2\N=C(c3ccc[nH]3)C=C2Oc2ccc(OC)cc2)c1C,-14.6% [100 µM] (active)
6,ClCCn1cnc2c(SCc3ccccc3Cl)ncnc21,13%
7,CCS(=O)(=O)Nc1cccc(Nc2c3cccc(C)c3nc3c(C)cccc23)c1OC,8.19% (active)
8,CCN(C(=O)CCl)C(C)(C)C(SSSC(c1ccc(Cl)cc1)C(C)(C)N(CC)C(=O)CCl)c1ccc(Cl)cc1 (centres undefined),0.579% (active)
9,CCOC(=O)C(CCCCC(NC(C)=O)(C(=O)OCC)C(=O)OCC)(NC(C)=O)C(=O)OCC,108%
10,COc1ccc(-n2nc(C(=O)Nc3ccc(F)cc3)nc2-c2cc(OC)c(OC)c(OC)c2)cc1,83.7%
11,ClC1=NC(Cl)C(Cl)=N/C1=N\c1ncn[nH]1 (centres undefined),-48% (active)
12,COc1cc2c(cc1OC)-c1cc(OC)c(OC)cc1C(CN(C)C)C2 (centres undefined),77.6% [100 µM]
13,Oc1ccc(-c2nnc3c4[nH]ccc4ncn23)cc1,98.4%
14,COc1ccc(/C=N/NC(N)=S)c(OC)n1,89.5%
15,CC(C)(C)c1cc(C[P+](c2ccccc2)(c2ccccc2)c2ccccc2)cc(C(C)(C)C)c1O,3.48% (active)
16,FC(F)(F)c1cc(-c2nnc3n2N=C(Cl)CS3)cc(C(F)(F)F)c1,83.4%

# Test system: MALME-3M melanoma
# Assay: as above
# Details: 10 µM unless noted
row,SMILES,growth
1,COC(=O)[C@@H](Cc1c[nH]c2ccccc12)NC(=O)/C=C/c1ccccc1,35.1%
2,NNc1ccc(S(N)(=O)=O)cc1,104%
3,COc1ccc(-c2ccc(-c3ccc(C(=N)N)s3)s2)cc1,-61.4% (active)
4,O=P(O)(O)C(O)(Cc1cccnc1)P(=O)(O)O,113%
5,O=C1OC(/C=C/c2ccccc2)=NC/1=C/c1ccccc1[N+](=O)[O-],96.9%
6,N/C(=N\O)c1ncc(-c2ccc(C(F)(F)F)cc2)c(NC2CCCCCC2)n1,-92.6% [100 µM] (active)
7,Cc1cc(Nc2c3ccccc3nc3ccccc23)ccc1NS(C)(=O)=O,44.1%
8,COC(=O)[C@H](Cc1cn(C)cn1)NC(=O)[C@H](CC(C)C)NC(=O)Nc1cc(C(F)(F)F)cc(C(F)(F)F)c1,-93.5% [100 µM] (active)
9,N=C(N)c1ccc(-c2ccc(-c3cccs3)s2)cc1F,-73.4% (active)
10,O=C(Nc1cccc(Cl)c1)Nc1ccccc1Cl,92%
11,CCCCCCCCCCCCCC,113%
12,Cc1nn(-c2ccccc2)c2nc3c(nc12)C1=NCCN1C(c1ccc(Cl)cc1)N3 (centres undefined),7.76% (active)
13,COc1cc(OC)c(C(=O)/C=C/c2cccc(OC(C)=O)c2)cc1CC=C(C)C,122%
14,C[N+](C)(C)CCCCCCCCCC[N+](C)(C)C,93%
15,Cc1cc2nc(CN)[nH]c2cc1C,104%
16,N=C(N)c1ccc(-c2ccc(-c3ccco3)o2)cc1F,-68.2% (active)
17,N#Cc1ccc(-c2ccc(-c3cccs3)o2)cc1F,86.6%
18,O=C(Nc1cccc(-n2ccc3c(NC(=O)c4ccccc4)nccc32)c1)c1ccc(Cl)c(Cl)c1,-56% (active)
19,COc1ccc2nc3ccccc3c(NCc3ccc(C)cc3)c2c1,22.1%

row,SMILES,growth
1,COc1cc(OC)cc(-c2ccc(-c3ccc(C(=N)N)s3)s2)c1,-73.8% (active)
2,COc1ccc(-c2cc(-c3cc4ccccc4oc3=O)n(-c3ccccc3)n2)cc1,69.5%
3,O=C1c2cccc3cccc(c23)C(=O)N1CCCCCCCCCCN1C(=O)c2cccc3cccc(c23)C1=O,113%
4,O=C(CCCN1CCC(O)(c2ccc(Br)cc2)CC1)c1ccc(F)cc1,86.8%
5,O=C(c1ccc(OCCN2CCCCC2)cc1)c1c(-c2ccc(O)cc2)sc2cc(O)ccc12,99.4%
6,CCCCCc1c(C)[nH]c(/C=C2\N=C(c3ccc[nH]3)C=C2Oc2ccc(OC)cc2)c1C,-75.4% [100 µM] (active)
7,ClCCn1cnc2c(SCc3ccccc3Cl)ncnc21,43%
8,O=C(N/N=C/c1ccc([N+](=O)[O-])o1)c1ccc(O)cc1,-34.9% (active)
9,CCS(=O)(=O)Nc1cccc(Nc2c3cccc(C)c3nc3c(C)cccc23)c1OC,21.5%
10,CCN(C(=O)CCl)C(C)(C)C(SSSC(c1ccc(Cl)cc1)C(C)(C)N(CC)C(=O)CCl)c1ccc(Cl)cc1 (centres undefined),28.9%
11,CCOC(=O)C(CCCCC(NC(C)=O)(C(=O)OCC)C(=O)OCC)(NC(C)=O)C(=O)OCC,108%
12,COc1ccc(-n2nc(C(=O)Nc3ccc(F)cc3)nc2-c2cc(OC)c(OC)c(OC)c2)cc1,96.2%
13,ClC1=NC(Cl)C(Cl)=N/C1=N\c1ncn[nH]1 (centres undefined),-64.3% (active)
14,COc1cc2c(cc1OC)-c1cc(OC)c(OC)cc1C(CN(C)C)C2 (centres undefined),44.1% [100 µM]
15,Oc1ccc(-c2nnc3c4[nH]ccc4ncn23)cc1,94.5%
16,COc1ccc(/C=N/NC(N)=S)c(OC)n1,103%
17,CC(C)(C)c1cc(C[P+](c2ccccc2)(c2ccccc2)c2ccccc2)cc(C(C)(C)C)c1O,-18.1% (active)
18,FC(F)(F)c1cc(-c2nnc3n2N=C(Cl)CS3)cc(C(F)(F)F)c1,99%
